Screening results deposited in PubChem by National Center for Advancing Translational Sciences (NCATS).
An excerpt weighted towards active compounds, which were near 12% of everything screened.
Shiga toxin inh: A qHTS for Small Molecule Inhibitors of Shiga Toxin | 9.2% of 290,000 active | inhibition, % at 38.7 µM | Vero cells, Shiga toxin protein synthesis inhibition reporter | AID 2315, 2010; in the data active means inhibition mostly above about 28%, no sharp cut-off; inactive means mostly below about 43%
NS1 inh: qHTS Assay for Inhibitors of Influenza NS1 Protein Function. Potency, µM (series often up to 46.1 µM). 0.4% of 270,000 active. AID 2326, 2010; further: actives are rising curves; nearly all actives have a fitted effect of over 50% in size
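OD600 was taken as the measure of yeast growth restored by compound in an NS1-expressing S. cerevisiae strain. Cells had been washed out of glucose medium and diluted 1:100 into galactose -URA medium, pH 6.0.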
SARS PLpro yeast: qHTS of Yeast-based Assay for SARS-CoV PLP; AID 485353, 2010; 0.19% of 330,000 active; S. cerevisiae expressing SARS-CoV PLpro, growth rescue; Potency, µM (top dose mostly 32.9 µM), actives largely listed as activators; further: nearly all actives have a fitted effect of over 55% in size
CHX counter: Cycloheximide Counterscreen for Small Molecule Inhibitors of Shiga Toxin; cell reporter, cycloheximide protein synthesis inhibition counterscreen; AID 2314, 2010; max response, %; 12% of 300,000 active; in the data active means max response mostly above about 13%, no sharp cut-off; inactive means mostly below about 14%; further: read at 38.3 µM for the half of the compounds with a filed dose
Hits are given with their value; 0 = inactive; ? = inconclusive; - = no result shown. Unless noted, the call rests on the fitted dose curve.

SMILES	Shiga toxin inh	NS1 inh	SARS PLpro yeast	CHX counter
CC1=C(C(=O)Nc2ccccn2)C(c2ccc(Cl)cc2)NC(=S)N1 (stereo unspecified)	72	-	0	46
CN(C)S(=O)(=O)c1cccc(NC(=O)COC(=O)CNC(=O)c2ccccc2F)c1	0	0	0	0
Cc1cc(C)c(NC(=O)CS)c(Cl)c1	0	?	0	0
N/C(=N\OC(=O)c1ccc(Cl)cc1)c1ccc(Cl)cc1	53.8	0	0	21.1
COc1cc(/C=N/NC(=O)c2ccncc2)ccc1O	0	0	0	0
CC1=CC(C)(C)Nc2ccc(OC(=O)CN3C(=O)c4cccc5cccc(c45)C3=O)cc21	0	?	0	0
COc1ccc(C(=O)Nc2nnc(Cc3ccc(OC)c(OC)c3)s2)cc1	0	0	0	11.1
Cc1cc(C)cc(-n2ncc3c2CCCC3NC(=O)c2cc(C)oc2C)c1 (stereo unspecified)	0	0	0	0
Cc1ccc2oc(C(=O)N(C)CCC(O)c3ccccc3)c(C)c2c1 (stereo unspecified)	22	0	0	0
O=C1CSc2ccc(S(=O)(=O)CCC(=O)NC3CCCCC3)cc2N1	0	0	0	0
CC(C)CSC1=NSC2=NC(=O)/C(=C\c3coc4ccccc4c3=O)C(=N)N12	71	-	0	27
O=C(NCc1ccc2c(c1)OCO2)Nc1ccc2ccccc2c1	0	0	0	0
Cc1ccc(N=Nc2c(N)n(-c3ccccc3)[nH]c2=O)cc1	122.2	0	0	37.7
CN(C)N1C(N)=C(C#N)C(c2ccccc2)C2=C1CC(C)(C)CC2=O (stereo unspecified)	0	0	0	0
Cc1[nH]c2c(ccc3cccnc32)c1C	41	0	0	17
Cc1ccc2c3c(cccc13)-c1ccccc1C2=O	0	0	0	28
COc1cccc(/C=N/NC(=O)C(C)n2nnc3ccccc32)c1 (stereo unspecified)	0	0	0	25
COc1ccc(C(=O)NCCS(=O)(=O)N2CCc3ccccc3C2)c(OC)c1	-	-	0	-
O=C1C(Nc2ccccc2)=C(N2CCCCC2)C(=O)c2ccccc21	72	0	0	31
Cn1cc([N+](=O)[O-])c(C(=O)N/N=C/c2ccc3c(c2)OCO3)n1	42.5	0	0	20.1
COc1ccc(/C=C2\Oc3cc(OCC(N)=O)ccc3C2=O)cc1OC	0	0	0	0
c1ccc2c(CSc3nnc(-c4ccncc4)o3)cccc2c1	0	0	0	0
O=c1[nH]c(/C=C/c2ccccc2F)nc2ccccc12	71	0	0	34
Cc1cccc(C)c1OCc1cc(C(=O)NC2CCC(O)CC2)no1 (stereo unspecified)	0	0	0	0
O=C(NCc1ccc(Cl)cc1)C1CCCN1C(=O)Nc1ccc(F)cc1 (stereo unspecified)	0	0	0	0
SMILES	Shiga toxin inh	NS1 inh	SARS PLpro yeast	CHX counter
O=C(NC1CCCCCCC1)c1ccc(F)cc1	71.5	0	0	45.6
O=C(Nc1ccc([N+](=O)[O-])cc1)N1CCc2ccccc2C1	-	0	0	38
COC(=O)N/N=C1\CCCc2ccccc21	0	0	0	0
CC(CC(=O)N(CCC1=CCCCC1)c1c(N)n(Cc2ccccc2)c(=O)[nH]c1=O)c1ccccc1 (stereo unspecified)	-	-	0	-
CC(C)C(=O)NC(=S)Nc1ccccc1N1CCN(C(=O)c2ccc(Cl)cc2)CC1	0	0	0	32
O=C(O)/C=C/C(=O)Nc1ccccc1-c1ccccc1NC(=O)/C=C/C(=O)O	0	0	0	0
CCC(C)(C)NC(=O)CN(Cc1cccs1)C(=O)C(=O)Nc1ccc2c(c1)OCCO2	0	0	0	0
O=C(NC(Cc1ccc(O)cc1)C(=O)O)c1ccc2c(c1)OCO2 (stereo unspecified)	-	-	0	-
Nc1nc(N)nc(COc2ccccc2)n1	95.8	-	0	41.5
CCC(C)c1ccc(NC(=O)Nc2cccnc2)cc1 (stereo unspecified)	76	0	0	80
CCC(C)c1ccc(NC(=O)NCc2cccnc2)cc1 (stereo unspecified)	0	0	0	26
CC(=O)N(C)c1ccc(NS(=O)(=O)c2cccc3nsnc23)cc1	0	0	0	0
CC(=O)c1cc(-c2ccccc2)n(CC(=O)Nc2cc(C)cc(C)c2)c1C	0	0	0	0
CCCCC(CC)CNC(=O)CC1Nc2c3ccccc3nc(=S)n2C1=O (stereo unspecified)	0	-	0	0
N#Cc1ccc(CSc2nnc(-c3cccc(S(=O)(=O)N4CCCCC4)c3)o2)cc1	0	0	0	0
CN(C)c1ccc(NC(=O)COC(=O)Cn2nnc3ccccc32)cc1	0	0	0	0
CCCCNC(=O)C1CC(c2cccc(F)c2)=NO1 (stereo unspecified)	57.5	0	0	33.4
O=[N+]([O-])c1ccccc1CSc1nc2ccccc2o1	75	0	0	40
CCc1noc(C)c1C(=O)Nc1cccc2ncccc12	0	0	0	0
C/C(=N\N=c1/sc2ccccc2n1C)c1ccc(N2CCOCC2)cc1	0	0	0	22.2
CC(C)(C)c1csc(NC(=O)C2COc3ccccc3O2)n1 (stereo unspecified)	87	0	0	42
